# Activity calls are given as the source filed them. Unless noted, no rule for the calls is given here.
# Key:
# [1] = compound effects on lung adenocarcinoma cell viability – A549, calcein-AM fluorescence, 48 h, basal, profiling panel (AID 1162); settings: higher = more signal; also: test concentration not given here
# [2] = compound effects on differentiated 3T3-L1 adipocyte viability – cell-based, 3T3-L1 adipocytes, calcein-AM fluorescence, 48 h, basal, profiling panel (AID 1163); settings: 3T3-L1 adipocytes viability, higher = more signal; also: test concentration not given here
# [3] = compound effects on hepatocellular carcinoma cell viability – HepG2, calcein-AM fluorescence, 48 h, basal, profiling panel (AID 1164); settings: higher = more signal; also: test concentration not given here
# [4] = compound effects on multiple myeloma cell viability – MM1S, calcein-AM fluorescence, 48 h, basal, profiling panel (AID 1165); settings: higher = more signal;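 also: viability of MM1S multiple myeloma cells under basal unstimulated conditions; test concentration not given here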
# [5] = calcein-AM signal in unstimulated myeloma cells – cell-based, calcein-AM fluorescence, 48 h, PK04 Diversity Set, profiling panel (AID 1166); settings: RPMI8226 myeloma viability, higher = more signal;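 also: cells grown under basal conditions without added stimulus; test concentration not given here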
# [6] = JC-1 mitochondrial signal, unstimulated HepG2 cells – cell-based, JC-1 fluorescence, 24 h, 100 nL compound, profiling panel (AID 1167); settings: HepG2 mitochondrial potential, higher = more signal; also: test concentration not given here
# [7] = JC-1 mitochondrial signal, unstimulated adipocytes – cell-based, JC-1 fluorescence, 3T3-L1 adipocytes, 24 h, 100 nL compound, profiling panel (AID 1168); settings: JC-1 mitochondrial fluorescence, higher = more signal, called active from +8 up or from −8 down; also: test concentration not given here
# [8] = JC-1 mitochondrial signal, unstimulated myeloma cells – cell-based, JC-1 fluorescence, RPMI8226, 24 h, 100 nL compound, profiling panel (AID 1169); settings: JC-1 mitochondrial potential fluorescence, higher = more signal; also: test concentration not given here
# [9] = JC-1 mitochondrial signal, unstimulated MM1S myeloma – cell-based, JC-1 fluorescence, 24 h, 100 nL compound, profiling panel (AID 1170); settings: MM1S mitochondrial potential, higher = more signal; also: test concentration not given here
# [10] = resazurin metabolic signal in A549 cells – cell-based, resazurin fluorescence, 24 h, PK04 Diversity Set, profiling panel (AID 1171); settings: A549 viability, higher = more signal, called active from +8 up or from −8 down; also: test concentration not given here
# [11] = resazurin metabolic signal in HepG2 cells – cell-based, resazurin fluorescence, 24 h, PK04 Diversity Set, profiling panel (AID 1172); settings: HepG2 viability, higher = more signal; also: test concentration not given here
# [12] = budding yeast growth changes without added modifier – OD600, strain BY4716, 24 h, basal condition, primary screen (AID 1173); settings: S. cerevisiae BY4716 growth, OD600, 24 h; higher = more signal, called active from +8 up or from −8 down
# [13] = viability profiling in MM1S myeloma cells – cell-based, resazurin fluorescence, basal, 24 h, PK04 Diversity Set, profiling panel (AID 1174); settings: higher = more signal, called active from +8 up or from −8 down; also: test concentration not given here
# [14] = molecular target: Dihydroorotate dehydrogenase (quinone), mitochondrial (Plasmodium falciparum (isolate 3D7)) (UniProt Q08210); assay: inhibition of P. falciparum DHODH – biochemical, C-terminal His tag, absorbance 600 nm, primary screen (AID 1175); settings: PfDHODH enzyme, DCIP absorbance 600 nm; higher = more signal, called active from +8 up or from −8 down;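 also: recombinant parasite enzyme with a five histidine tag at its C terminus; test concentration not given here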
# [15] = inhibition of PAO1 biofilm formation – strain PAO1, LB-PBS medium, absorbance 600 nm, primary screen (AID 1176); also: test concentration not given here; settings: P. aeruginosa PAO1 growth/biofilm, A600, 12 h; higher = more signal
# [16] = growth modulation of vineyard yeast isolate – strain RM11-1a, OD600, basal, 24 h, primary screen (AID 1177);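 also: cultures grown under basal conditions with no added stressor; test concentration not given here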; settings: S. cerevisiae RM11-1a growth, OD600, 24 h; higher = more signal, called active from +8 up or from −8 down
# [17] = growth of efflux-deficient E. coli DRC39 – strain DRC39, OD650, 24 h, E. coli filamentation inducers, primary screen (AID 1178);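 also: growth measured as culture turbidity by optical density at 650 nm; test concentration not given here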; settings: E. coli DRC39 acrAB, higher = more signal, called active from +8 up or from −8 down
# [18] = growth of efflux-deficient E. coli DRC39 – strain DRC39, OD650, 48 h, E. coli filamentation inducers, primary screen (AID 1179);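 also: screen aims at cell division blockers that make cells filament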; settings: E. coli DRC39 delta-acrAB growth, higher = more signal, called active from +8 up or from −8 down
# [19] = viability profiling in RPMI8226 myeloma cells – cell-based, resazurin fluorescence, basal, 24 h, PK04 Diversity Set, profiling panel (AID 1180); settings: higher = more signal;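 also: RPMI8826 multiple myeloma cell line at 5000 cells per well; test concentration not given here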
# [20] = molecular target: E3 ubiquitin-protein ligase XIAP (Homo sapiens) (UniProt P98170); assay: small molecules binding XIAP protein – biophysical, small-molecule microarray, fluorescence 635 nm, primary screen (AID 1181); settings: higher = more signal;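 also: score merges 667 nm emission and signal to noise over triplicate slides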
# Sequence of E3 ubiquitin-protein ligase XIAP (Homo sapiens) (P98170 whole entry, looked up): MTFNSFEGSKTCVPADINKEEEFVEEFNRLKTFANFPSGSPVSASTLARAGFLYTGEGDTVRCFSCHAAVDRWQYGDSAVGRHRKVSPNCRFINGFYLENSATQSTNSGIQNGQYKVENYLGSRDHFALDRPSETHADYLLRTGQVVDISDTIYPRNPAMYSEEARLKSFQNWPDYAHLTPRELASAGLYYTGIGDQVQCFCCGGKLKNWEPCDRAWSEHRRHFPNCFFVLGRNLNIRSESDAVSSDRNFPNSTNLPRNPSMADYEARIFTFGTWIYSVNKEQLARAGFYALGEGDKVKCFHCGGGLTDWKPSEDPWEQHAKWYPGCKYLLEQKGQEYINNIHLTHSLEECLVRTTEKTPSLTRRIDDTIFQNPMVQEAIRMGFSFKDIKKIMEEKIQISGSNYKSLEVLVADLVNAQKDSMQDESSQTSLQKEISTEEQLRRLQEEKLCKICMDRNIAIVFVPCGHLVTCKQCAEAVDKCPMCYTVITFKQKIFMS
# Sequence of Dihydroorotate dehydrogenase (quinone), mitochondrial (Plasmodium falciparum (isolate 3D7)) (Q08210 whole entry, looked up): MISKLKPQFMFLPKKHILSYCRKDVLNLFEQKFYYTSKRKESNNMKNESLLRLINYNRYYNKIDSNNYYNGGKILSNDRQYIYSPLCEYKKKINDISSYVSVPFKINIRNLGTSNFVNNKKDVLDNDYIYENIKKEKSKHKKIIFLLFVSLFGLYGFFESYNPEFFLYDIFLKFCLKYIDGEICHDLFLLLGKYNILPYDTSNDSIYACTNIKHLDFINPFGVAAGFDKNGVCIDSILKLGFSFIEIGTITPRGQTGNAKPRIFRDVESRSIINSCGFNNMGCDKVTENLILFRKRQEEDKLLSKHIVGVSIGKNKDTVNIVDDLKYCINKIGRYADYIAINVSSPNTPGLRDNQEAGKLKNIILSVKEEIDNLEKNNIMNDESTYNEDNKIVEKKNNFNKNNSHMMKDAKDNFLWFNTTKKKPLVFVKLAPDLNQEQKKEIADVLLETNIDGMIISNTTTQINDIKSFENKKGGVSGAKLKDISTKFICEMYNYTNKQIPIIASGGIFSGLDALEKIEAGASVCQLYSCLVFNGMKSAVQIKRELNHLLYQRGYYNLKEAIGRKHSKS
SMILES,z-score [1],z-score [2],z-score [3],z-score [4],z-score [5],z-score [6],z-score [7],z-score [8],z-score [9],z-score [10],z-score [11],z-score [12],z-score [13],composite z-score [14],z-score [15],z-score [16],z-score [17],z-score [18],z-score [19],composite z-score [20]
CC(CO)N1C(=O)[C@@H]2[C@H]3C(=O)OCC=C[C@H]3OC23C=CCN(Cn2nnc4ccccc42)C(=O)[C@@H]13 (stereo not given in full),-0.671,-0.948,-0.907,0.07,-0.637,-1.23,-0.529 (inactive),0.241,-0.226,-0.382 (inactive),-0.628,0.0199 (inactive),-0.124 (inactive),0.29 (inactive),-0.0558 (inactive),-1.27 (inactive),-0.11 (inactive),-0.331 (inactive),-0.35,-0.334
COCCOC(=O)N1C(=O)[C@@]2(c3ccccc31)[C@H](c1ccc(O)cc1)N1[C@H](c3ccccc3)[C@H](c3ccccc3)OC(=O)[C@H]1[C@@H]2C(=O)N1CCN(c2ncccn2)CC1,-0.402,1.26,-0.611,-0.62,-0.42,-0.238,-0.685 (inactive),0.199,0.0293,0.233 (inactive),0.0716,0.353 (inactive),-0.183 (inactive),-0.18 (inactive),2.33 (inactive),-0.451 (inactive),-0.838 (inactive),-0.935 (inactive),-0.0522,0.147
CCOC(=O)C[C@H]1[C@H](OC(=O)c2ccc(C(=O)c3ccccc3)cc2)[C@@H](NC(=O)c2ccc(-c3ccccc3)cc2)c2cc(OCCCO)ccc2N1C(=O)Cc1ccc(OC)cc1,-0.61,0.122,-0.461,0.727,-0.205,1.57,-0.0721 (inactive),-0.807,-0.551,-0.131 (inactive),0.247,0.401 (inactive),-0.176 (inactive),0.25 (inactive),-0.358 (inactive),0.225 (inactive),-0.224 (inactive),0.424 (inactive),-0.0952,-0.0994
C=CCOC(=O)[C@@H]1[C@H]2C(=O)O[C@H](c3ccccc3)[C@H](c3ccccc3)N2[C@H](c2ccc(OCCOC(=O)[C@@H]3C[C@@H]4C(=O)N[C@@H](CCCC[N+](C)(C)C)C(=O)N4[C@@H]3c3ccc(O)cc3)cc2)[C@@]12C(=O)Nc1ccc(I)cc12,-0.602,0.751,-0.495,-2.03,-1.7,-1.87,-0.582 (inactive),-0.657,-1.1,0.0416 (inactive),0.945,-0.398 (inactive),-0.596 (inactive),-2.02 (inactive),0.379 (inactive),1.39 (inactive),-0.507 (inactive),-0.809 (inactive),-0.0426,-0.124
COC(=O)C1(CC(C)C)C=C2C(=C(c3ccccc3)C(=O)C2C)CN1 (stereo not given),-0.837,-0.16,0.0661,0.601,-0.12,0.0103,-1.81 (inactive),-0.604,-1.1,-0.614 (inactive),-1.21,0.397 (inactive),-2.14 (inactive),-1.58 (inactive),0.647 (inactive),0.168 (inactive),-0.33 (inactive),0.208 (inactive),-1.27,-0.0133
NCCCCCNC(=O)[C@@H]1C[C@@H]2C(=O)N[C@@H](CCCCN)C(=O)N2[C@@H]1c1ccc(O)cc1,-0.0858,-0.426,0.131,-0.29,-0.0496,-0.573,1.56 (inactive),-0.457,-1.14,0.0497 (inactive),0.983,1.95 (inactive),0.116 (inactive),0.0173 (inactive),2.49 (inactive),2.39 (inactive),-0.0253 (inactive),-0.14 (inactive),0.249,0.554
COc1ccc(C(=O)Nc2ccc(CN3C(=O)[C@]4(O[C@H](CC(=O)N5Cc6ccccc6C[C@H]5CO)[C@@H]([Si](C)(C)c5ccc(OC)cc5)[C@@H]4C)c4ccccc43)cc2)cc1,-0.513,1.56,0.349,-1.6,-0.786,0.705,-0.212 (inactive),-0.7,-0.911,-1.96 (inactive),-1.61,0.496 (inactive),-1.13 (inactive),-2.72 (inactive),0.0002 (inactive),2.48 (inactive),-1.14 (inactive),-1.09 (inactive),-0.839,-0.239
C=C[C@H](C)[C@H](OC(=O)Nc1ccc(SC)cc1)c1ccc(OCCO)cc1,0.0889,0.954,-0.47,-0.889,-2.41,-2.67,0.508 (inactive),-0.781,-0.72,-1.48 (inactive),-0.551,-2.49 (inactive),-0.547 (inactive),-0.985 (inactive),1.15 (inactive),0.116 (inactive),-0.576 (inactive),-0.435 (inactive),-0.274,0.133
CC(C)[Si]1(C(C)C)OCc2cc(-c3ccc(-c4ccc(Cl)c(Cl)c4)o3)nc(-c3ccccc3)c21,-0.715,0.369,-0.738,-1.77,-1.8,-1.18,-0.485 (inactive),0.194,0.406,0.793 (inactive),0.374,-0.981 (inactive),0.797 (inactive),0.107 (inactive),0.374 (inactive),-0.219 (inactive),-0.28 (inactive),-0.725 (inactive),0.311,-0.031
